# A selection: hits, their analogues and other compounds. The true share with any hit is near 3.7%.
# tim10-1 inh: growth inhibitors of tim10-1 mutant yeast, primary screen, luminescence, uHTS. S. cerevisiae tim10-1 ts strain growth, BacTiter-Glo, 24 h. inhibition, % at 20 µM. 330,000 compounds, 2.2% hits. AID 463190, 2010;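 active = inhibition of at least 40%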;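 note: mutant grown at 25 °C; 0% = DMSO wells with yeast and 100% = wells holding no yeast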
# PfHsp90 yeast 2: growth inhibition of PfHsp90-expressing yeast, primary screen, antimalarial PfHsp90 inhibitor project, S. cerevisiae, BacTiter-Glo luminescence, single point, set 2. BacTiter-Glo ATP, 48 h; yeast lacking PDR1 and PDR3 efflux regulators. 310,000 compounds, 0.32% hits. AID 504621, 2011. inhibition, % at 9.4 µM;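 active = every replicate shows inhibition above about 80%, whatever the replicate mean, limit read from the data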;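 note: 0% = DMSO neutral controls and 100% = 20 µM radicicol positive controls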
# NALP3 yeast inh: NALP3 inflammasome inhibitors in reconstituted yeast, primary screen, luminescence, uHTS; Yeast reconstituted NLRP3/ASC/caspase-1, beta-gal luminescence, 24 h; inhibition, % at 10 µM; 330,000 compounds, 0.39% hits;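 active = inhibition of 50% or more; inactive = inhibition below 50%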;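 note: plate controls were induced DMSO wells for no effect and uninduced yeast grown without galactose for full effect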
# tim23-1 inh: growth inhibitors of tim23-1 mutant yeast, primary screen, luminescence, uHTS; 330,000 compounds, 1.3% hits; inhibition, % at 20 µM; S. cerevisiae tim23-1 growth, BacTiter-Glo luminescence, 24 h;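 active = growth inhibition of the mutant yeast at or above 50%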;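 note: temperature-sensitive mutant grown at 25 °C; plate controls were DMSO-treated mutant yeast for no effect and medium wells lacking yeast for full effect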
# TIM10 inh: growth inhibitors of isogenic TIM10 control yeast, primary screen, counter-screen for tim10-1 yeast inhibitor project, luminescence, uHTS; S. cerevisiae TIM10 strain growth, BacTiter-Glo luminescence, 24 h; inhibition, % at 10 µM; 330,000 compounds, 1.4% hits; AID 463195, 2010;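 active = inhibition of 40% or more at the single tested concentration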;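 note: wild-type TIM10 isogenic control strain grown at permissive 25 °C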
# The depositor's hits bear a star; . = not tested or not shown; + = active, no number.
SMILES,tim10-1 inh,PfHsp90 yeast 2,NALP3 yeast inh,tim23-1 inh,TIM10 inh
Cc1cc(C)cc(N2C(=O)C=CC2=O)c1,.,108.5*,.,.,.
COc1cc(OC)c(S(=O)(=O)Nc2ccccc2N2CCOCC2)cc1NC(C)=O,0.5,11.6,21.4,9.5,10.8
Cc1ccc2cn[nH]c2c1NC(N)=S,11.6,-10.4,6.4,-0.4,-9.2
O=C1NC(=S)S/C1=C\c1cc2ccccc2nc1N1CCCCC1,5.6,108.1*,34.3,38.4,36.4
COc1ccc(NC(=S)NC2CCCC2)c(OC)c1,11.1,15.8,5.0,18.6,4.8
COc1ccc(CN(CCN(C)C)c2ccccn2)cc1,-14.8,-19.0,1.8,6.4,5.5
COc1ccc2sc3ccccc3c(=O)c2c1,8.7,-9.1,24.0,32.8,25.8
CCOc1ccc(S(=O)(=O)NCc2ccccn2)c(C)c1C,12.2,93.2*,12.6,16.4,-2.0
OCCCn1c(C2CCCN2c2nc(-c3ccc(F)cc3)cs2)nc2cc(Cl)c(Cl)cc21 (stereo not given),17.9,106.8*,7.9,4.2,-2.8
c1ccc(-c2cc3ccccc3[nH]2)cc1,23.4,12.2,10.5,40.0,15.3
COc1cccc(/C=N/NC(=O)C[n+]2ccccc2)c1O,14.7,-28.1,9.0,4.0,21.1
Cc1ccc(/C=C2/NC(=O)N(Cc3ccc(Br)cc3)C2=O)o1,14.9,108.8*,17.4,14.3,-16.7
CCN(CC)N=Nc1[nH]nc2nc(C)cc(C)c12,29.2,109.9*,2.1,-1.7,24.0
CN(CC(=O)Nc1cccc(F)c1)C(=O)c1cn(-c2ccccc2)nc1-c1ccc(Cl)cc1,33.5,98.3*,23.2,44.2,18.2
CC(=O)c1cccc(NC(=O)NCc2ccc3c(c2)OCO3)c1,8.1,-34.2,28.3,11.0,-1.8
Cc1cc(C)c(C(=O)c2cccs2)c(C)c1,.,-26.9,.,.,.
CC(C)(C)c1nnc(N/N=C/c2cc(Br)ccc2O)n(N)c1=O,.,105.1*,.,.,.
O=C1/C(=C/c2ccncc2)CCC/C1=C\c1ccncc1,.,101.8*,.,.,.
CN(C(=O)COC(=O)C1CCN(S(=O)(=O)c2ccc3c(c2)OCCO3)CC1)C1CCCCC1,19.5,1.0,7.1,8.3,13.6
COc1ccc(-c2nnc(SC(C)C(=O)NCc3ccc4c(c3)OCO4)n2Cc2ccco2)cc1 (stereo not given),25.0,7.2,4.5,27.3,16.7
Cc1cc(C)c2c(N=NN3CCCCC3)[nH]nc2n1,36.3,109.7*,9.9,42.7,23.2
O=C(O)c1ccc(NS(=O)(=O)Cc2ccc(Cl)c(Cl)c2)cc1,.,-1.2,.,.,.
CCOC(=O)/C(=C/c1ccc(N2CCC(c3ccccc3)=N2)cc1)C(C)=O,.,106.3*,.,.,.
CN(C)S(=O)(=O)c1ccc(Cl)c(-c2nnc3n2CCCCC3)c1,15.6,2.5,1.8,14.1,-1.4
CN1/C(=C\C(=O)c2cccs2)C(C)(C)c2ccccc21,27.0,9.8,14.2,33.0,-2.1
SMILES,tim10-1 inh,PfHsp90 yeast 2,NALP3 yeast inh,tim23-1 inh,TIM10 inh
N#C/C(=C/c1ccc(O)cc1)C(=O)NCc1ccc(Cl)cc1,-15.2,103.4*,3.6,6.1,16.6
O=C(Nc1ccccc1)C(Cl)C(=O)c1ccccc1 (stereo not given),32.6,106.4*,3.9,33.1,-22.4
COc1ccc2c(c1)OC[C@H]1[C@H]2N2C(=O)c3cc(Cl)ccc3NC(=O)[C@@]2(C)[C@H]1c1ccccc1,33.1,+,5.5,37.8,21.4
Oc1c(C(c2ccccc2)N2CCOCC2)ccc2ccccc12 (stereo not given),.,101.1*,.,.,.
CCn1c(/C=C/c2ccc(O)c(O)c2)nc2ccccc2c1=O,20.0,-15.5,27.2,2.9,11.5
Oc1c(CN2CCCCC2)cc(Br)c2cccnc12,10.7,104.0*,44.3,21.0,24.2
O=C1c2cc(F)ccc2-n2c1nc1ccccc1c2=O,-10.8,89.6*,-3.4,30.2,9.0
CC(=O)C1=C(C)OC(N)=C(C#N)C1c1cccc2ccccc12 (stereo not given),32.2,-17.1,5.8,40.8,25.4
COc1ccc(/C=C/C2=CC(C)(C)NC(=S)N2)cc1,-10.7,2.7,29.1,3.7,-5.5
Cc1ccc(C(=O)NCC#N)cc1,7.0,11.8,11.8,3.8,-10.6
Cc1ccc(NS(=O)(=O)c2ccc(N3CCN(c4ccc(O)cc4)CC3)c([N+](=O)[O-])c2)c(C)c1,-18.2,96.1*,21.2,19.9,-9.6
CCCCn1c(=O)[nH]c(=O)c2c1nc(-c1ccccc1OC(F)F)n2C,-8.6,7.5,11.9,-18.0,12.3
O=C(CSc1nc2ccccc2c(=O)n1-c1ccccc1Cl)NCC1CCCO1 (stereo not given),16.8,9.3,7.7,24.6,2.6
CN(C)c1cccc(C(=O)Nc2ccc3nc4n(c(=O)c3c2)CCCCC4)c1,12.5,-1.5,8.1,18.2,12.2
O=S(=O)(c1c(F)cccc1F)N(CCc1ccc(F)cc1)C[C@@H](O)COCc1ccccc1,.,119.6*,.,.,.
CCC(C)c1ccc(NC(=O)C2CCN(c3ncccn3)CC2)cc1 (stereo not given),31.5,27.5,4.1,23.2,32.1
Cc1nnc(N=c2ssnc2Cl)o1,27.2,143.0*,12.0,38.8,27.7
Cc1c(CCCl)c(Cl)n2c(nc3ccccc32)c1C#N,.,102.7*,.,.,.
COc1cccc(N=Nc2c(C)[nH]n(-c3ccccc3)c2=O)c1,-14.7,-1.4,33.2,16.9,-3.1
CCOC(=O)C1CCCN(C(=O)CCCn2nnnc2CN2CCOCC2)C1 (stereo not given),9.6,26.8,28.1,7.2,-2.9
Cc1ccn(CC(=O)N2CCCC(N3CCN(c4ccccc4F)CC3)C2)n1 (stereo not given),-2.9,-8.5,8.7,-10.6,-3.1
CN(Cc1nc(-c2ccccc2)no1)C(=O)c1ccco1,8.1,2.9,24.9,-0.7,9.1
Cc1ccccc1Oc1cc(-n2ncc(Cl)c(Cl)c2=O)ncn1,.,97.2*,.,.,.
C=CC(n1cncn1)C(O)(c1ccccc1)c1ccccc1 (stereo not given),-45.1,104.8*,13.4,-293.5,-217.7
Cc1ccc2nc(SCc3ccc([N+](=O)[O-])cc3)nc(C)c2c1,7.4,.,18.7,10.2,-1.7
O=C(c1noc2c1CCc1ccccc1-2)N1CCOCC1,3.8,2.4,19.9,6.0,-13.5
